Common to all, as to assay: protein-binding microarray (PBM); PBM: ~300 nM protein, 6 mM HEPES pH 7.8, 80 mM KCl, 0.5 mM EDTA, 0.5 mM EGTA, 6% glycerol, 35 ng/ul poly-dIdC, 1% milk, 1 h, room temperature; Ap Aiptasia and Nv Nematostella (sea anemones) / Co Capsaspora / Aq Amphimedon (sponge) / Dm Drosophila / Hu human; RHD is the Rel homology domain; high values mean tight binding
What all share (conditions): dsDNA, one strand shown

One experiment deals with T1, GST-Ap-NF-kB RHD (Exaiptasia pallida (Aiptasia), UniProt A0A913YAJ5 2-422).
T1 sequence: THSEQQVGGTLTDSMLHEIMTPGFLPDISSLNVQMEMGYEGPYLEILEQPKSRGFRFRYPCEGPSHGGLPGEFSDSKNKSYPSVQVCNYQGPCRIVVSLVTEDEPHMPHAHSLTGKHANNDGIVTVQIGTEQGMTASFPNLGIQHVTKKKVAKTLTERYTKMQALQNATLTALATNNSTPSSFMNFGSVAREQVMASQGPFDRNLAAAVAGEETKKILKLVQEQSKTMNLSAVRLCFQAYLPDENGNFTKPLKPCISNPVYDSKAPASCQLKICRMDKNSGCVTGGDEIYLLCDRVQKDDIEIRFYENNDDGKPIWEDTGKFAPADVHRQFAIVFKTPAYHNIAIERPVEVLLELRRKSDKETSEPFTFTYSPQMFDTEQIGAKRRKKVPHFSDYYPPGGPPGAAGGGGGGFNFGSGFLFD

The target in experiment [1] is T2, GST-Nv-NF-kB (Cys allele) (Nematostella vectensis, UniProt E5G601 2-411).
T2 sequence: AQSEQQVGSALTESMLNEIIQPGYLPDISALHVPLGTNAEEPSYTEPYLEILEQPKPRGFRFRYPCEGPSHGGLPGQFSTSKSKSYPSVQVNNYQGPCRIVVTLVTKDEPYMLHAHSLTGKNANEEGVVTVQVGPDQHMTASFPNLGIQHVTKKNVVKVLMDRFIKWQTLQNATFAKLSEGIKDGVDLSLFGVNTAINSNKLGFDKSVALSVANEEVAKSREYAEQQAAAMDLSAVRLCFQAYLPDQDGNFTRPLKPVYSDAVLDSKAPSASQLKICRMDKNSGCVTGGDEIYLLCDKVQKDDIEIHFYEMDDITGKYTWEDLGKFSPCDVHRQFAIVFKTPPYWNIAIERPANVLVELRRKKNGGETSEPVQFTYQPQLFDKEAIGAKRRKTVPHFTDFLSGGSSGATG

The target of the next experiment is T3, GST-Co-NF-kB (Capsaspora owczarzaki, UniProt F1ARL5 200-546).
T3 sequence: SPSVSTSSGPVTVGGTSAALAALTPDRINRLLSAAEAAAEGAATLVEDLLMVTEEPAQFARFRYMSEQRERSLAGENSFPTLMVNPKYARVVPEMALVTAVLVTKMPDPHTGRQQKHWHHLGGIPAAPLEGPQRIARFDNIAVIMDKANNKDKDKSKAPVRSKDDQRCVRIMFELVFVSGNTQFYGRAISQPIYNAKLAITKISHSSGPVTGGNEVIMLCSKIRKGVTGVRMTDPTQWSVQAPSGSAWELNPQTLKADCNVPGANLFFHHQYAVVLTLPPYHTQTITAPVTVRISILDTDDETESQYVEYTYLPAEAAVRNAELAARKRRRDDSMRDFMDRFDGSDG

For a further experiment, the target named is T4, GST-Dm-Relish (Drosophila melanogaster, UniProt Q94527 99-473).
T4 sequence: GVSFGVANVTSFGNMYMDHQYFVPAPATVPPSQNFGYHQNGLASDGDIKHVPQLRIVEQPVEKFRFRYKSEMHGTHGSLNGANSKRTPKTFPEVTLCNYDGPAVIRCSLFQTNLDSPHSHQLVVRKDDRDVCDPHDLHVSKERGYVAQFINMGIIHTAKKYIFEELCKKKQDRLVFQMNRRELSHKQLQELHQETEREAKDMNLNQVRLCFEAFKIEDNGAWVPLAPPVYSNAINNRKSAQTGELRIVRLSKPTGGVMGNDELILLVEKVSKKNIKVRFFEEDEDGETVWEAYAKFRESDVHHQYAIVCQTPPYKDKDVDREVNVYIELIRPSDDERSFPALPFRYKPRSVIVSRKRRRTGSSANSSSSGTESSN

Another experiment addresses T5, GST-Aq-NF-kB (Amphimedon queenslandica, UniProt A9Y5G7 2-389).
T5 sequence: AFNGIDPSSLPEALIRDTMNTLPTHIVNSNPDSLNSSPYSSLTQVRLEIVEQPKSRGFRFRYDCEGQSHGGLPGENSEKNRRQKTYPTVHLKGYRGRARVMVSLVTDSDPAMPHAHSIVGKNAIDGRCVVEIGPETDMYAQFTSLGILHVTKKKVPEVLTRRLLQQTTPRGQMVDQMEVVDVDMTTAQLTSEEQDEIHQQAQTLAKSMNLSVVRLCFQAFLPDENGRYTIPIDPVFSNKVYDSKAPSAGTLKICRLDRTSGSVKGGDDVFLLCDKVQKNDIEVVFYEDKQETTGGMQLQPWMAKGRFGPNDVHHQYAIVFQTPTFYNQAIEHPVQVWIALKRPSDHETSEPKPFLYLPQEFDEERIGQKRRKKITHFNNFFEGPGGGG

Turning to “CCGATTAACATCACACACCCCCCTGATGTTAATCGGGTCTTGATTCGCTTGACGCTGCTG”, the binding signal with GST-Ap-NF-kB RHD came out at 4.13 z-score; in experiment [1] it was 3.15 z-score; in the experiment with GST-Co-NF-kB, 3.85 z-score; in the experiment with GST-Dm-Relish, 3.82 z-score; in the experiment with GST-Aq-NF-kB, 3.48 z-score.

As to “CCGATTAACATCAGGAACACCCCTGATGTTAATCGGGTCTTGATTCGCTTGACGCTGCTG”, the binding signal stood at 3.14 z-score with GST-Ap-NF-kB RHD; 1.33 z-score in experiment [1]; 1.86 z-score with GST-Co-NF-kB; 3.5 z-score in the experiment with GST-Dm-Relish; 4.23 z-score in the experiment with GST-Aq-NF-kB.

With “CCGATTAACATCAGGAGTTACCCTGATGTTAATCGGGTCTTGATTCGCTTGACGCTGCTG”, the binding signal was found to be 2.75 z-score in the experiment with GST-Ap-NF-kB RHD; 3.81 z-score in experiment [1]; 2.23 z-score with GST-Co-NF-kB; 5.11 z-score with GST-Dm-Relish; 6.71 z-score with GST-Aq-NF-kB.

As to “CCGATTAACATCAAGGGATTCCCTGATGTTAATCGGGTCTTGATTCGCTTGACGCTGCTG”, the binding signal with GST-Ap-NF-kB RHD was found to be 6.28 z-score; in experiment [1] it was 5.98 z-score; with GST-Co-NF-kB, 2.7 z-score; with GST-Dm-Relish, 9.45 z-score; in the experiment with GST-Aq-NF-kB, 6.56 z-score.

Turning to “CCGATTAACATCAAGGGATTTTCTGATGTTAATCGGGTCTTGATTCGCTTGACGCTGCTG”, the binding signal with GST-Ap-NF-kB RHD was 5.78 z-score; in experiment [1] it was 6.63 z-score; with GST-Co-NF-kB, 1.57 z-score; with GST-Dm-Relish it was 6.57 z-score; in the experiment with GST-Aq-NF-kB, 6.65 z-score.

With “CCGATTAACATCAGGGGAGAATATGATGTTAATCGGGTCTTGATTCGCTTGACGCTGCTG”, the binding signal in the experiment with GST-Ap-NF-kB RHD amounted to 4.99 z-score; in experiment [1], 5.42 z-score; with GST-Co-NF-kB, 7.41 z-score; with GST-Dm-Relish it was 1.73 z-score; in the experiment with GST-Aq-NF-kB, 3.83 z-score.

As to “CCGATTAACATCAGAAATCCCGCTGATGTTAATCGGGTCTTGATTCGCTTGACGCTGCTG”, the binding signal with GST-Ap-NF-kB RHD was 3.54 z-score; in experiment [1], 2.85 z-score; with GST-Co-NF-kB, 1.57 z-score; in the experiment with GST-Dm-Relish, 4.94 z-score; with GST-Aq-NF-kB it was 3.08 z-score.

Consider “CCGATTAACATCAAAAAACACCCTGATGTTAATCGGGTCTTGATTCGCTTGACGCTGCTG”, for which the binding signal with GST-Ap-NF-kB RHD was 4.07 z-score; in experiment [1], 4.18 z-score; with GST-Co-NF-kB, 2.93 z-score; with GST-Dm-Relish it was 6.06 z-score; in the experiment with GST-Aq-NF-kB, 5.32 z-score.

In the case of “CCGATTAACATCAGGATCTTCCCTGATGTTAATCGGGTCTTGATTCGCTTGACGCTGCTG”, the binding signal with GST-Ap-NF-kB RHD came to 3.64 z-score; in experiment [1], 3.68 z-score; with GST-Co-NF-kB, 1.18 z-score; with GST-Dm-Relish, 1.53 z-score; with GST-Aq-NF-kB it was 5.89 z-score.

On to “CCGATTAACATCAGGCCATCCCCTGATGTTAATCGGGTCTTGATTCGCTTGACGCTGCTG”, for which the binding signal worked out at 3.87 z-score with GST-Ap-NF-kB RHD; 4.02 z-score in experiment [1]; 1.22 z-score with GST-Co-NF-kB; 7.89 z-score with GST-Dm-Relish; 5.6 z-score with GST-Aq-NF-kB.
